Records with an inconclusive call do not appear. Activity calls are given as the source filed them. The calls were made as follows: active = hit-call score of the fitted dose curve at least 0.9, where 1 is the maximum; inconclusive = response in the unintended direction; inactive = score below 0.9.
Experiments:
[1] = target: Cellular tumor antigen p53 (Homo sapiens) (UniProt P04637); assay: TOX21_p53_BLA_p2_ratio: Tox21 HCT-116 p53 Agonism Beta-lactamase Assay, Ratio, Phase 2 (AID 2283592)
In short: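 Gain-of-signal p53 agonism was scored from the beta-lactamase FRET ratio (460/530 nm, 405 nm excitation) in HCT116 cells treated 16 h at 37C, 5% CO2, with DMSO serving as negative control and baseline.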

[2] = TOX21_p53_BLA_p3_viability: Viability Assessment in the Tox21 HCT-116 p53 Agonism Beta-lactamase Assay, Phase 3 (AID 2283593);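 also: cells exposed to compound for 16 h before reading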
In short: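 HCT116 cells, 4000/well, dosed 5 h after plating by pin transfer (217-fold dilution from DMSO stock) and incubated 16 h at 37C, 5% CO2. Viability read as ATP luminescence with CellTiter-Glo after 30 min at room temperature.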

[3] = target: Cellular tumor antigen p53 (Homo sapiens) (UniProt P04637); assay: TOX21_p53_BLA_p3_ratio: Tox21 HCT-116 p53 Agonism Beta-lactamase Assay, Ratio, Phase 3 (AID 2283596)
In short: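 HCT116 p53-bla cells (4000/well) given compound in DMSO (217-fold dilution) after 5 h, incubated 16 h at 37C. CCF4-AM substrate 2 h at room temperature; 460/530 nm emission ratio, gain fitted against DMSO.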

[4] = TOX21_p53_BLA_p5_viability: Viability Assessment in the Tox21 HCT-116 p53 Agonism Beta-lactamase Assay, Phase 5 (AID 2283600)
In short: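 After the 460/530 nm beta-lactamase measurement, the wells received an ATP-detection luciferase reagent; signal was read 30 min later at RT. Compound treatment lasted 16 h on cells pre-incubated 5 h post-seeding.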

[5] = target: Cellular tumor antigen p53 (Homo sapiens) (UniProt P04637); assay: TOX21_p53_BLA_p4_ratio: Tox21 HCT-116 p53 Agonism Beta-lactamase Assay, Ratio, Phase 4 (AID 2283601)
In short: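 HCT-116 p53 beta-lactamase reporter cells (4000/well) preincubated 5 h, then compound (217-fold dilution of DMSO stock) for 16 h at 37C. CCF4-AM substrate added 2 h at room temperature; 460/530 nm emission ratio fitted upward versus DMSO.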

[6] = TOX21_p53_BLA_p4_viability: Viability Assessment in the Tox21 HCT-116 p53 Agonism Beta-lactamase Assay, Phase 4 (AID 2283597);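 also: hits lower the luminescence signal meaning cytotoxicity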
In short: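 Following a 16 h exposure at 37C, the treated HCT116 wells were first read for the FRET ratio. They were then lysed with CellTiter-Glo, and ATP luminescence was recorded after 30 min at room temperature.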

[7] = target: Cellular tumor antigen p53 (Homo sapiens) (UniProt P04637); assay: TOX21_p53_BLA_p5_ratio: Tox21 HCT-116 p53 Agonism Beta-lactamase Assay, Ratio, Phase 5 (AID 2283599)
In short: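 HCT-116 p53-bla cells (4000/well) plated 5 h, dosed with compound (217-fold DMSO dilution) for 16 h at 37 C; CCF4-AM substrate 2 h at room temperature. Activity is the 460/530 nm emission ratio (405 nm excitation), fitted in gain-of-signal direction versus DMSO.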

Measured: AC50

Chain of Cellular tumor antigen p53 (Homo sapiens) (P04637 whole entry, looked up): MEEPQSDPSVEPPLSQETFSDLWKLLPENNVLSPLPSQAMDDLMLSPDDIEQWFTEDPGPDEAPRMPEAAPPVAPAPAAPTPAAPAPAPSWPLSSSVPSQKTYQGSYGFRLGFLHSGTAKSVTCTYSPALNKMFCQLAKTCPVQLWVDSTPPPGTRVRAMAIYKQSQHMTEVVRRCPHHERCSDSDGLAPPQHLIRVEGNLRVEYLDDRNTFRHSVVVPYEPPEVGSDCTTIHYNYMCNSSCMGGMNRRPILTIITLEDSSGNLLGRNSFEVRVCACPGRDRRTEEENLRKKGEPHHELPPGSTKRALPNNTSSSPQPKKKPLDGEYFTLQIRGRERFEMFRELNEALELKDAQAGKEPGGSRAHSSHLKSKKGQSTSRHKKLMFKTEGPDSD

CCCCN(N=O)C(=N)N[N+](=O)[O-]
active: [1] 57 µM | [3] 56.4 µM | [5] 40.7 µM
inactive: [2] | [4]

CNN
inactive: [1] | [2] | [6] | [4]

CCN(CCO)CCn1c(Cc2ccccc2)nc2c1c(=O)n(C)c(=O)n2C
inactive: [1] | [2] | [6] | [7]

COc1ccc(C(=O)N2CCCC2=O)cc1
not listed: [3] | [5]
inactive: all other assays above

CN(C)[C@H](Cc1ccccc1)c1ccccc1
active: [2] 37.9 µM
inactive: [1] | [3] | [7] | [4]

Nc1nc(N)nc(N)n1
not listed: [4] | [6]
inactive: all other assays above

Clc1ccc(C(Cl)(Cl)Cl)cc1Cl
not listed: [3] | [7]
inactive: all other assays above

CC(N)Cc1ccc2c(c1)OCO2 (stereo not given)
not listed: [6]
inactive: all other assays above

CCCCC(CC)COC(=O)OOC(C)(C)C (stereo not given)
not listed: [4] | [6]
inactive: all other assays above

Cc1ccc2ccccc2c1
not listed: [4] | [6]
inactive: all other assays above

Brc1c(Br)c(Br)c(Br)c(Br)c1Br
not listed: [3] | [5]
inactive: all other assays above

CC=CCC#N
not listed: [4] | [6]
inactive: all other assays above

Cc1ccc(Cl)c(O)c1
not listed: [6]
inactive: all other assays above

Nc1n[nH]c(N)n1
inactive: [1] | [2] | [3] | [4]

CCCCc1ccc(C(=O)O)nc1
inactive: [1] | [2] | [6] | [4]

ClCOCCl
inactive: [1] | [2] | [3] | [4]

Cc1cccc(Cc2cnc[nH]2)c1C
not listed: [6]
inactive: all other assays above

O=C(O)CCCO
not listed: [3] | [4]
inactive: all other assays above

CCC(=O)O[C@H]1[C@@H](N2CCCCC2)C[C@H]2[C@@H]3CC[C@H]4C[C@H](OC(C)=O)[C@@H](N5CCCCC5)C[C@]4(C)[C@H]3CC[C@@]21C
inactive: [1] | [2] | [3] | [4]

COc1ccc2c(c1)C13CCCC[C@@H]1C(C2)N(C)CC3 (stereo not given in full)
inactive: [1] | [3] | [6]

From PubChem BioAssay (EPA / NIEHS)
